This is a sample that favours compounds with a hit; in the whole collection about 19% have one here.
DT40 TDP1 CPT: growth inhibition of DT40 Tdp1-/-;hTDP1 cells with camptothecin (screen for TDP1 inhibitors). chicken DT40 Tdp1-/-;hTDP1 cells + 20 nM CPT, ATP luminescence, 48 h. Potency, µM (top dose mostly 46.2 µM), inactives show at the highest dose activity change, negative = growth inhibition, usual class: inhibitors. hit rate 12% among 420,000; note: nearly all actives have a fitted effect of over 55% in size
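Chicken DT40 Tdp1-/- cells complemented with human TDP1, 400 cells/well, exposed to compounds plus 20 nM camptothecin for at least 48 h at 37 C; viability read as ATP content by CellTiter-Glo luminescence.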
HT1080-NT tox: kills 2HG-producing HT-1080-NT fibrosarcoma cells; HT-1080-NT fibrosarcoma viability, CellTiter-Glo ATP luminescence, 48 h; Potency, µM (top dose mostly 46.1 µM), for inactives: at the highest dose activity, negative = less viability, actives largely listed as cytotoxic; hit rate 1.6% among 360,000;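 note: NT is the 2HG producing partner of a matched IDH1 knockdown line; 0% = DMSO-treated cells and -100% = media-only wells without cells; nearly all actives have a fitted effect of over 55% in size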
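Viability by CellTiter-Glo luminescence after 48 h compound exposure at 37C of HT-1080-NT cells (750/well, RPMI, 5% FBS). % activity scaled between DMSO wells and medium-only wells, then curve-fitted and categorized by curve class.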
DT40 TDP1 no CPT: qHTS for Inhibitors of human tyrosyl-DNA phosphodiesterase 1 (TDP1): qHTS in cells in absence of CPT; hit rate 15% among 420,000; DT40 Tdp1-/- hTDP1 cells, no CPT, ATP luminescence, 48 h; Potency, µM (doses to about 46.2 µM), without a hit: top-dose activity change, negative = growth inhibition, hits mostly inhibitors; note: nearly all actives have a fitted effect of over 55% in size
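Chicken DT40 Tdp1-/- cells stably complemented with human TDP1 were seeded at 400 cells/well with DMSO in place of 20 nM camptothecin. After compound pinning, cells grew at least 48 hr at 37 °C; viability read by CellTiter-Glo luminescence.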
KB-3-1 tox: KB-3-1 parental cell cytotoxicity; KB-3-1 viability, CellTiter-Glo ATP luminescence, 72 h; Potency, µM (titrated, usually from 46.1 µM), usual class: cytotoxic; hit rate 1.4% among 400,000; AID 1347075; note: nearly all actives have a fitted effect of over 60% in size
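72 h, 37 °C compound treatment of KB-3-1 parental cells; CellTiter-Glo added, 10 min, luminescence read. Data corrected against DMSO-only plates and normalized before curve fitting.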
KB-V1 MDR tox: kills drug-selected multidrug resistant KB-V1 cells; hit rate 3.4% among 400,000; KB-V1 MDR cells viability, CellTiter-Glo, 72 h; Potency, µM (series often up to 46.1 µM), actives largely listed as cytotoxic; note: nearly all actives have a fitted effect of over 60% in size
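KB-V1 cells (P-gp-expressing MDR subline of KB-3-1) in phenol-red-free DMEM with 10% FBS were exposed to library compounds over a concentration series for 72 h at 37 degrees C. Viability read by CellTiter-Glo luminescence; concentration-effect curves fitted after normalization.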
HT1080 IDH1KD tx: HT-1080 IDH1 knockdown cell toxicity (counter line); AID 686971; HT-1080 IDH1 knockdown viability, ATP luminescence, 48 h; hit rate 2% among 360,000; Potency, µM (series often up to 46.1 µM), without a hit: at the top dose activity, negative = toxicity, usual class: cytotoxic;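 note: 0% = DMSO wells and -100% = cell-free medium wells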
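HT-1080-IDH1KD cells (IDH1 knocked down), 750/well in RPMI with 5% FBS, treated with compound 48 h at 37 degrees C. Viability by CellTiter-Glo luminescence, normalised to DMSO and no-cell wells; concentration-response curves classed.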
* hit, by the source's call; [ ] = dose if it differs, or a comment. Calls come from the whole dose curve; as a rule, active = well fitted curve in the direction sought with a large enough effect; inconclusive = small, poorly fitted or top-dose-only effect, or another doubt; inactive = no such curve, though single readings can be large; an effect the other way counts as inactive or inconclusive. Unless noted, % is set by controls: 0 for no effect and ±100 for the full control effect; potency is the fitted concentration of half-maximal effect.

`N[C@@H](C(=O)O)c1cc(O)ccc1Cl` gave DT40 TDP1 CPT 2.4µM* and DT40 TDP1 no CPT 1.2µM*.
Screening Cc1cc(C)nc(/N=C(\N)Nc2ccc(F)c([N+](=O)[O-])c2)n1 returned DT40 TDP1 CPT inconclusive, HT1080-NT tox 0%, DT40 TDP1 no CPT inconclusive, KB-3-1 tox inconclusive, KB-V1 MDR tox inconclusive and HT1080 IDH1KD tx -3%.
Screening CCN(C(=O)c1cnc(N2CCOCC2)c2ccccc12)c1cc(C)ccc1C returned DT40 TDP1 CPT 23µM*, DT40 TDP1 no CPT inconclusive, KB-3-1 tox inactive and KB-V1 MDR tox inactive.
`CCOc1ccc(NC(=O)c2cn3c4c(ccc(Cl)c4c2=O)OC(C)C3)cc1` (stereo not drawn) gave DT40 TDP1 CPT -3%, DT40 TDP1 no CPT -1%, KB-3-1 tox inactive and KB-V1 MDR tox inactive.
`O=C(CSc1ccc(-c2ccc(Cl)cc2)nn1)N1CCCc2ccccc21` gave DT40 TDP1 CPT inconclusive, HT1080-NT tox 3%, DT40 TDP1 no CPT inconclusive, KB-3-1 tox inactive, KB-V1 MDR tox inactive and HT1080 IDH1KD tx 10%.
For C/C(=N\NC(=O)c1cc(C)nc2ccccc12)c1ccc([N+](=O)[O-])cc1 the results were DT40 TDP1 CPT -25%, HT1080-NT tox -14%, DT40 TDP1 no CPT -25%, KB-3-1 tox inactive, KB-V1 MDR tox inactive and HT1080 IDH1KD tx -25%.
For O=C(Nc1ccccc1)N1CCC(=S)Nc2ccccc21 the results were DT40 TDP1 CPT 7%, HT1080-NT tox 1%, DT40 TDP1 no CPT -2%, KB-3-1 tox inactive, KB-V1 MDR tox inactive and HT1080 IDH1KD tx 5%.
`O=C(c1ccc(N2CCC(NCCCn3ncc4ccccc43)CC2)cc1)N1CCc2ccccc2C1` gave DT40 TDP1 CPT 6%[9.04 µM] and DT40 TDP1 no CPT inconclusive.
`Nc1cccc(-c2cn3cccnc3n2)c1` gave DT40 TDP1 CPT 21µM*, HT1080-NT tox 14%, DT40 TDP1 no CPT inconclusive, KB-3-1 tox inactive, KB-V1 MDR tox inactive and HT1080 IDH1KD tx 1%.
Screening CCN(C(=O)C(C)Cl)c1ccccc1 (stereo not drawn) returned DT40 TDP1 CPT 0%, HT1080-NT tox 5%, DT40 TDP1 no CPT 4%, KB-3-1 tox inactive, KB-V1 MDR tox inactive and HT1080 IDH1KD tx 15%.
For Cc1cc(C(=O)NCc2ccccc2Cl)c2c(C)nn(-c3cccc(F)c3)c2n1 the results were DT40 TDP1 CPT inconclusive, DT40 TDP1 no CPT 21µM*, KB-3-1 tox inactive and KB-V1 MDR tox inactive.
CCOc1cccc(NC(=O)c2ccc(S(=O)(=O)N(C)C)cc2)c1 was read as DT40 TDP1 CPT inconclusive, HT1080-NT tox 13%, DT40 TDP1 no CPT inconclusive, KB-3-1 tox inactive, KB-V1 MDR tox inactive and HT1080 IDH1KD tx -2%.
`CCOc1ccc2nc(NC(=O)CSc3ccccc3)sc2c1` gave DT40 TDP1 CPT inconclusive, HT1080-NT tox -13%, DT40 TDP1 no CPT 26µM*, KB-3-1 tox inconclusive, KB-V1 MDR tox inconclusive and HT1080 IDH1KD tx -29%.
`CCOc1ccc(NS(=O)(=O)c2ccc3c4c(cccc24)C(=O)N3)cc1` gave DT40 TDP1 CPT 16µM*, DT40 TDP1 no CPT inconclusive, KB-3-1 tox inactive and KB-V1 MDR tox inactive.
`Cc1ccc(N(CC(=O)Nc2ccc(Br)c(C)c2)S(=O)(=O)c2cccs2)cc1` gave DT40 TDP1 CPT inconclusive, DT40 TDP1 no CPT -28%, KB-3-1 tox inactive and KB-V1 MDR tox inactive.

Source: PubChem
